Screens (PubChem)
12-LOX inh – inhibitors of human 12S-lipoxygenase ALOX12; 580,000 tested, 1.1% active; Potency, µM (top dose mostly 108 µM), inactives show at the highest dose activity change, negative = inhibition, most hits filed as inhibitors; purified 12hLO, xylenol orange hydroperoxide absorbance; note: potency is the fitted concentration of half-maximal effect; % is set by controls: 0 for no effect and ±100 for the full control effect
Target sequence (P18054 whole entry, looked up): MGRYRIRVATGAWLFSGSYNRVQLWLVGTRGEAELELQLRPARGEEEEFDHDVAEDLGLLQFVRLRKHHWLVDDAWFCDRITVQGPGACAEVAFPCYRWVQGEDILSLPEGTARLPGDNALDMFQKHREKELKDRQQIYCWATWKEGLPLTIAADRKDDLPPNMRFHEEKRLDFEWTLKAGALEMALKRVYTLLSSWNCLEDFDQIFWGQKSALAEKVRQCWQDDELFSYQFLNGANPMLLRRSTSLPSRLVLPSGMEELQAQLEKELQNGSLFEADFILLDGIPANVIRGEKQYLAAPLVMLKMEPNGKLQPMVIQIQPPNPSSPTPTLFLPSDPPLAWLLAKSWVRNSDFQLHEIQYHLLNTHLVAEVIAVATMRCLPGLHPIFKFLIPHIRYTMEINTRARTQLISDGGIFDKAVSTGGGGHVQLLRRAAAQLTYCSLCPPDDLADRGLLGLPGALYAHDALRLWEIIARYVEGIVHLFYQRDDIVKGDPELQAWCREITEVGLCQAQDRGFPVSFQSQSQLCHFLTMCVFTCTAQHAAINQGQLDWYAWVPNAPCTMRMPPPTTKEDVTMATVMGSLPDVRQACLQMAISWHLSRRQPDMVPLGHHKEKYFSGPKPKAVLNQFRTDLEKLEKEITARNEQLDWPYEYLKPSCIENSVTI
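Purified human 12hLO at 150 nM in 25 mM Hepes, 0.01% Triton X-100, pH 7.0, preincubated 15 min at room temperature with compound. Reaction started with 40 uM arachidonic acid, 30 min at room temperature. Hydroperoxide measured by Fe-xylenol orange, 573/405 nm absorbance ratio.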
GRP78 ERSR act – inducers of ER stress response in human glioma cells; 420,000 tested, 0.02% active; Potency, µM, for inactives: at the top dose activation, most hits filed as activators; U87-MG GRP78 promoter luciferase reporter, 16 h; note: potency is the fitted concentration of half-maximal effect; series mostly up to about 76 µM; % of control where 0% means no effect; nearly all actives have a fitted effect of over 35% in size
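Stably transfected U87-MG glioma cells carrying a GRP78-based luciferase sensor; 16 h compound incubation. Luminescence end-point read 10 min after Bright-Glo addition at room temperature.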
Vif-APOBEC3F blk – blocks the Vif interaction with APOBEC3F; HeLa A3F-eYFP + Vif (tagged APOBEC3F with the HIV-1 protein that degrades it), YFP fluorescence increase; Potency, µM (titrated, usually from 46.1 µM), without a hit: at the top dose activity, negative = active; 390,000 tested, 0.2% active; AID 602313; note: potency is the fitted concentration of half-maximal effect; % of control where 0% means no effect; nearly all actives have a fitted effect of over 65% in size
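HeLa cells stably expressing Vif plus C-terminally eYFP-tagged A3F were seeded, incubated overnight at 37 deg C, dosed with compound, incubated overnight again at 37 deg C. Yellow fluorescence (Ex 488/Em 500-530) reported blocked Vif-mediated A3F-eYFP degradation.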
Vif-A3G inh – blocks the Vif interaction with human APOBEC3G. Q9HC16. HeLa A3G-eYFP + Vif (tagged APOBEC3G with the HIV-1 protein that degrades it), YFP fluorescence, overnight. Potency, µM (top dose mostly 46.1 µM), for inactives: at the highest dose activity, negative = active, usual class: inhibitors. 410,000 tested, 0.076% active. AID 602310; note: potency is the fitted concentration of half-maximal effect; % is set by controls: 0 for no effect and ±100 for the full control effect; nearly all actives have a fitted effect of over 60% in size
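Read-out is eYFP fluorescence (Ex 488/Em 500-530) from Vif-expressing HeLa A3G-eYFP cells; more signal means A3G escaped Vif-mediated degradation. Cells plated overnight, compound pinned in, incubated overnight at 37 deg C.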
TRPML1 ag – activates the human TRPML1 channel; Q9GZU1; TRPML1-expressing cells, Ca2+ dye fluorescence, FDSS; activation, % (concentration not given with the values); 410,000 tested, 0.12% active; AID 624414; in the data active = activation above about 50%; inconclusive = mostly about 30% to 49%; note: 0% is about no effect
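Cells: TRPML1-DL, 1X Tet inducer, ~16 h at 37 degrees C/5% CO2. Dye: ABD Ca8 no-wash + quencher, 45-90 min RT. Read: 10 s baseline, compound add, 110 s agonist phase; 54-4 EC80 (4uM final), 110 s antagonist phase.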
TRPML1 blocker – inhibitors of human TRPML1 channel | Q9GZU1 | TRPML1-inducible cells, Ca2+ dye fluorescence, FDSS; stronger effect = lower value; inhibition of EC80 agonist-evoked calcium signal | activity change, negative = inhibition, % (no concentration beside the values) | 390,000 tested, 0.02% active; in the data active = activity change below about -50%; inconclusive = between about -30% and that limit;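 note: stimulus is agonist 54-4 at its EC80 concentration; % is set by controls: 0 for no effect and ±100 for the full control effect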
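TRPML1-DL cells, Tet-induced overnight (~16 h, 37 °C) at 1,500 cells/well, were loaded with Ca8 no-wash dye plus quencher for 45-90 min at room temperature. Compounds were pinned during FDSS kinetic reading; agonist 54-4 at EC80 (4 uM final) then added.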
* hit, by the source's call; ? = inconclusive; nt = no result given; ! = not active in a repeat; [ ] = dose if it differs, or a comment. Most compounds without a hit are left out; they make up all but 1.3% or so of the library. Unless noted, calls come from the whole dose curve; as a rule, active = well fitted curve in the direction sought with a large enough effect; inconclusive = small, poorly fitted or top-dose-only effect, or another doubt; inactive = no such curve, though single readings can be large; an effect the other way counts as inactive or inconclusive.

SMILES | 12-LOX inh | GRP78 ERSR act | Vif-APOBEC3F blk | Vif-A3G inh | TRPML1 ag | TRPML1 blocker
COc1ccc(-c2cc(C(=O)O)c3cc(C)cc(C)c3n2)c(OC)c1 | -7% | nt | nt | nt | nt | nt
COc1ccc(CN2CCC(Cc3ccccc3)CC2)cc1OC | ? | -4% | -21% | 0% | 0 | -9
CC(=O)c1cc2c(ccc3ccccc32)o1 | 32µM* | nt | nt | nt | nt | nt
O=C(N/N=C/c1ccncc1)c1cc([N+](=O)[O-])cc([N+](=O)[O-])c1O | 50µM* | 5% | nt | 1% | 16 | -13
C=CCn1c(NS(=O)(=O)c2ccccc2)c(S(=O)(=O)c2ccc(C)cc2)c2nc3ccccc3nc21 | 1% | 0% | -1% | -1% | 0 | ?
CCc1noc(CN2CCN(c3oc(C4CC4)nc3C#N)CC2)n1 | -6% | nt | nt | nt | nt | nt
Oc1ccc(-c2nc3ccc4ccccc4c3c3c2CCC3)cc1O | 2µM* | -14% | -27% | -17% | 0 | -1
CCOC(=O)c1cccc(NS(=O)(=O)c2cc(-c3nn(C)c(=O)c4c3CCCC4)ccc2C)c1 | 11% | nt | nt | nt | nt | nt
O=C(Cc1cccc(C(F)(F)F)c1)NC1(c2ccccc2)CCC1 | 35µM* | nt | nt | nt | nt | nt
Cc1ccc(CN2CCN(C(=O)c3cccc4ccccc34)CC2)cc1 | 1.3µM* | -5% | 9% | 6% | 0 | -11
Cc1cccc(C(=O)Nc2nonc2-c2ccc(OC(C)C)cc2)c1 | -1% | nt | nt | nt | nt | nt
O=C(NC1CC1)c1cc(-c2ccco2)nc2ccccc12 | ? | -3% | 1% | -2% | -1 | 5
COc1cc(C(=O)N2CCCCC2)ccc1OCc1c(C)noc1C | -3% | nt | nt | nt | nt | nt
CCc1ccc(NC(=O)NCc2nc(-c3ccccc3)oc2C)cc1 | -56% | nt | nt | nt | nt | nt
COc1ccc(OC)c(C2=NS(=O)(=O)N(C)C(C(=O)N3CCN(C)CC3)=C2)c1 | 1% | nt | nt | nt | nt | nt
CC(C)n1c(=O)[nH][nH]c1=S | 35µM* | 0% | 5% | -3% | 1 | 0
NC(=O)[C@H]1C[C@@H](O)[C@H](O)[C@H]2[C@@H]1SC(=Nc1ccc(Cl)cc1)N2CC1CCCCC1 | 28µM* | nt | nt | nt | nt | nt
O=C(NCC(=O)N1CCCN(S(=O)(=O)c2ccc(F)cc2)CC1)NCc1ccccc1 | 13% | nt | nt | nt | nt | nt
Cc1ccc(C(=O)Oc2cc(-c3ccccc3)no2)cc1 | 204% | -4% | -15% | 1% | -1 | 19
O=C(CSc1ncccc1-c1nc2ccccc2[nH]1)NCc1ccco1 | 14µM* | -1% | -4% | 1% | 2 | -30
CCN(CC)S(=O)(=O)c1ccc(CNC(=O)c2ccccc2OCc2cn3ccccc3n2)cc1 | 8% | nt | nt | nt | nt | nt
N#Cc1ccc(NCCNC(=O)C2CC=CCC2)nc1 (stereo not drawn) | 4% | nt | nt | nt | nt | nt
COc1cc(CN2CCN(S(=O)(=O)c3ccccc3)CC2)cc(OC)c1O | 2% | -2% | -8% | -1% | -1 | -19
CCOC(=O)N1CCN(CC(=O)Nc2cc(OCC)ccc2OCC)CC1 | 1.6µM* | -8% | -24% | -4% | 0 | 7
CSc1ccc(/C=C2\C(=O)Oc3ccccc32)cc1 | 32µM* | nt | nt | nt | nt | nt
SMILES | 12-LOX inh | GRP78 ERSR act | Vif-APOBEC3F blk | Vif-A3G inh | TRPML1 ag | TRPML1 blocker
Oc1c(Br)cc(Cl)cc1Cc1cc(Cl)cc(Br)c1O | 28µM* | nt | nt | nt | nt | nt
Cc1cc(=O)oc2c(C)c(OC(=O)CN3C(=O)NC4(CCCCC4)C3=O)ccc12 | 22% | nt | nt | nt | nt | nt
CS(=O)(=O)N1CCCC1C(=O)NC1CCCCC1 (stereo not drawn) | -2% | nt | nt | nt | nt | nt
CC(C)(C)c1ccc(/C=C2\Oc3cc(OS(C)(=O)=O)ccc3C2=O)cc1 | -7% | nt | nt | nt | nt | nt
O=S(=O)(Nc1nc2ccccc2nc1N1CCN(c2ccccc2)CC1)c1ccc(F)cc1 | -29% | -1% | 22µM* | ? | 1 | 38
COC(=O)CO[C@@H]1CO[C@H]2[C@@H]1OC[C@@H]2NC(=S)Nc1cc(C)cc(C)c1 | 71µM* | nt | nt | nt | nt | nt
O=C(NC(C1CC1)C1CC1)c1ccncc1 | 15% | nt | nt | nt | nt | nt
O=C(NCc1ccc(C(F)(F)F)cc1)[C@@H]1Cc2nc[nH]c2CN1Cc1ccc([N+](=O)[O-])cc1 | 85% | nt | nt | nt | nt | nt
CCOC(=O)C(=NC1CCS(=O)(=O)C1)NNc1ccc(Br)cc1 (stereo not drawn) | 16µM* | -2% | -17% | 0% | 0 | 6
C/C(=N\NC(=O)C(C)n1nc(C)c([N+](=O)[O-])c1C)c1ccccc1O (stereo not drawn) | -12% | -3% | 5.6µM* | -2% | -1 | 0
CN(C)c1cccc(C(=O)N2CCC3(CC2)NC(=O)N(Cc2ccccc2)C3=O)c1 | 19% | nt | nt | nt | nt | nt
COc1ccc(S(=O)(=O)N2CCc3cc4c(cc3C2C)OCCCO4)cc1 (stereo not drawn) | ? | -2% | -5% | -4% | 1 | -51*
CC1(C)[C@H](Cc2cc(-c3ccc(F)cc3)on2)C[C@@H]1NC1CCC1 | 13%[176 µM] | nt | nt | nt | nt | nt
CS(=O)(=O)N1CCC(C(=O)Nc2ccccc2SC2CCCC2)CC1 | 4% | nt | nt | nt | nt | nt
CCn1c(CSCc2ccc(Cl)cc2)n[nH]c1=S | ? | -3% | -14% | 1% | 1 | 48
CC1=C(C)C(c2cn(C)c3ccccc23)N(C(C)(C)C)C1=O (stereo not drawn) | 3% | nt | nt | nt | nt | nt
CCOc1ccccc1C(C(=O)O)N1CCN(Cc2csc(C)n2)CC1 (stereo not drawn) | 61% | nt | nt | nt | nt | nt
O=C(NC(=S)N1CCN(c2ccccn2)CC1)c1ccccc1 | -8% | 0% | 22µM* | 2% | 0 | -8
Cc1ccccc1-c1nc(CSCC(=O)NCc2ccc3c(c2)OCO3)c(C)o1 | -1% | nt | nt | nt | nt | nt
CCC(CO)Oc1cc(NC(=O)c2ccc(OC)cc2)c2ncn(C(C)C)c2c1 (stereo not drawn) | -47% | -3% | 2% | -10% | 0 | -57*
CCc1cc(C(=O)NNC(=S)NC(=O)c2ccccc2)cs1 | 40µM* | nt | nt | nt | nt | nt
Cc1ccc(NC(=O)c2cc(S(=O)(=O)N(C)C)ccc2N2CCCC2)cc1F | 70% | 32µM* | -25% | -11% | 2 | 6
CC(Oc1ccc(Cl)cc1)C(=O)NC(C)c1ccc2ccccc2c1 (stereo not drawn) | 21% | nt | nt | nt | nt | nt
